Reference: paper PMC4336329 (PLoS ONE, 2015)
The campaign covered roughly 310,000 compounds. About 14,000 (4.5%) showed an effect of 50% or more. The effect is printed as a negative number. This is one part of a sample in which strong results are shown more often than they occur.

target: human ether-à-go-go-related gene (hERG) potassium channel (human, UniProt Q12809); assay: primary screen, population patch clamp on CHO cells stably expressing hERG; higher = less effect of the substance
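Also: peak tail current of the secondary pulse compared with the same well before compound.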

human ether-à-go-go-related gene (hERG) potassium channel, sequence (Q12809 whole entry, looked up): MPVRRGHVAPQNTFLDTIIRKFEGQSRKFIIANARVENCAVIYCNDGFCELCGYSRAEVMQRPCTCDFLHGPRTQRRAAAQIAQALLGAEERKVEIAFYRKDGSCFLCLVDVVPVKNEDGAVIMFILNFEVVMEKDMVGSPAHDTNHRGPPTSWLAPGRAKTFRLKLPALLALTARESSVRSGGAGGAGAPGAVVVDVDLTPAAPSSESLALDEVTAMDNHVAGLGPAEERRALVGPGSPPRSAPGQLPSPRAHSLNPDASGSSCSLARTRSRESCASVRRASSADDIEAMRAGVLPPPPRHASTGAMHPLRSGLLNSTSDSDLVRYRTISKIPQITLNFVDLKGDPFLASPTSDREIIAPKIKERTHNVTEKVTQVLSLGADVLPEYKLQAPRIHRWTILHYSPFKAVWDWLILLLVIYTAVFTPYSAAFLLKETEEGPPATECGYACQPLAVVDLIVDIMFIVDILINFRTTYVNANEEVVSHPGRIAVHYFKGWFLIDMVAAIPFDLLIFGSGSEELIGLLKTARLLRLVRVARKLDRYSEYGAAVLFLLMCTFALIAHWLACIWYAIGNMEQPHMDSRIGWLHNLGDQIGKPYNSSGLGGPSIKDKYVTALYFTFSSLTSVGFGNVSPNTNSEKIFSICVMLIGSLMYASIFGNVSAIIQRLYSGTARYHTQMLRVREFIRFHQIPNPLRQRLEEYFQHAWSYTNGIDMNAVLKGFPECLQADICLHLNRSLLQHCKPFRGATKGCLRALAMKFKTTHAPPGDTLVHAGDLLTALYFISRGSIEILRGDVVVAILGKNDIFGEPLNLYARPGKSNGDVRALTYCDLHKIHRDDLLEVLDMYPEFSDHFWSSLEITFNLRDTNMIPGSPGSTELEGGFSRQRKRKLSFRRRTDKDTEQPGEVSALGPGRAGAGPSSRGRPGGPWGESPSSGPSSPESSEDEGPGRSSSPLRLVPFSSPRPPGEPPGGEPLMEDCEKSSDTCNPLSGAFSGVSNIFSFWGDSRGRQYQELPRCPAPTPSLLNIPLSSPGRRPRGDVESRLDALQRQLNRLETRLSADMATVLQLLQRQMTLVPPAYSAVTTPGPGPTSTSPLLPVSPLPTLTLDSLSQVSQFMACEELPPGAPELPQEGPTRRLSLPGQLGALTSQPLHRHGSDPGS

Structure (SMILES) | hERG current change (%, negative = inhibition) at 10uM [%]
COc1ccc(N(C(=O)/C=C/c2ccc(OC)c(OC)c2)C2=CC3CCC(C2)N3C)cc1.Cl (centres unmarked) | -69.6
COc1cc2c(=O)n(Cc3ccco3)c(=O)n(CC(=O)c3ccc(Br)cc3)c2cc1OC | -3.02
CCCCNC(=O)Nc1ccc(Br)cn1 | -16.2
CCOC(=O)C1(CC)NC(c2ccc(OC)c(OC)c2)C2C(=O)N(c3cccc(C(C)=O)c3)C(=O)C21 (centres unmarked) | 16.5
CC(C)(O)C#Cc1ccc(C(=O)NCCc2ccc(S(N)(=O)=O)cc2)cc1 | 13.6
O=C(COc1ccc2ccccc2c1)N1CCN(c2ccccc2)CC1 | 11.7
CCN1CCCC1CNC(=O)C(=O)Nc1ccc(OC)cc1 (centres unmarked) | -5.95
Cc1c(C(=O)NCc2ccccn2)sc2nc(-c3ccc(F)cc3)cn12 | -10.2
CCc1ccc2c(c1)Sc1ccccc1CC2N1CCN(C)CC1.CS(=O)(=O)O.O (centres unmarked) | -69
N#C/C(=N\O)c1nc(-c2ccccc2)cs1 | 15.9
CC(C)Oc1ccc(C(=O)NN2C(=O)NC3(CCCCC3)C2=O)cc1 | 1.38
COC(=O)C1=C(C)N(Cc2ccccc2)C(=NCc2cc(OC)c(OC)c(OC)c2)N[C@H]1c1ccccc1 | -27.8
COc1ccccc1-c1nnc(C2CCN(S(=O)(=O)c3ccc([N+](=O)[O-])cc3)CC2)o1 | -74.6
Cc1cc(NC(=O)CCN2CCN(C)CC2)ccc1Br.Cl | -7.85
Cn1c(=O)c(=O)n(C)c2cc(N3CCOCC3)c(NS(=O)(=O)c3ccc([N+](=O)[O-])cc3)cc21 | 2.58
Cc1ccc(OC(=S)Nc2ccccc2)c(C)c1 | 6.7
O=c1c2ccccc2nnn1CSc1nnc(-c2cccnc2)n1-c1ccccc1F | 11.5
COc1ccc(S(=O)(=O)n2cnc3ccccc32)cc1.Cl | 13.4
CC1CCCN(CCCNC(=O)c2ccc(CS(=O)(=O)c3c(Cl)cccc3Cl)o2)C1 (centres unmarked) | -44.8
Cl.O=C(CN1CCCCC1)Nc1cccc(Cl)c1 | -28.8
Cc1ncoc1C(=O)N1CCCC(C(=O)Nc2cccc(-c3ccc(F)cc3)c2)C1 (centres unmarked) | -36.4
COc1ccc(CCC(C)NCCc2ccccc2)cc1 (centres unmarked) | -29.6
COc1ccc2oc(C(=O)OCC(=O)NCC3CCCO3)c(C)c2c1 (centres unmarked) | 2.35
COc1ccc(CC(O)CC2c3c(cc4c(c3OC)OCO4)CCN2C)cc1.Cl (centres unmarked) | -78.9
N/C(=N\OC(=O)COc1ccc2ccccc2c1Br)c1ccncc1 | 5.98
CCN(CC)S(=O)(=O)c1ccc(N2CCOCC2)c(NC(=O)CC2OC(=O)c3ccccc32)c1 (centres unmarked) | -26
CCN=C1SC(CC(=O)NCC)C(=O)N1CC (centres unmarked) | -12.5

Structure (SMILES) | hERG current change (%, negative = inhibition) at 10uM [%]
O=C(NC1CCCCC1)NC1C2CC3CC(C2)CC1C3 (centres unmarked) | -6.14
CC(C)n1c(N2CCN(S(=O)(=O)c3cccc([N+](=O)[O-])c3)CC2)nc2ccccc21 | -71
COc1cc(OC)cc(-c2cc3nc4c(c(N5CCN(c6ncccn6)CC5)n3n2)CCCC4)c1 | 4.89
COC(=O)c1ccc(Sc2ccccc2NS(=O)(=O)c2ccc(OC)cc2)nc1 | 9.67
Cc1nnc(NC(=O)C2CCCN(S(=O)(=O)Cc3ccccc3)C2)s1 (centres unmarked) | -2.64
O=C(CSc1nc2ccccc2c(=O)n1Cc1ccco1)NCc1ccco1 | -65.4
COc1cccc(C(=O)NCc2ccc3c(c2)OCO3)c1OC | 16.3
O=C(CCNS(=O)(=O)c1ccc2c(c1)CCC(=O)N2)NCc1ccc2c(c1)OCO2 | 0.608
CC1CCN(CCNC(=O)C2CCCN(c3ncnc4c3nc3n4CCCCC3)C2)CC1 (centres unmarked) | 12.5
Cc1ccc(C)c(N2CCN(c3nc4ccccc4c(=O)n3Cc3ccccc3)CC2)c1 | 14.1
COc1cc(NC(=S)NCCSc2ccc(C)cc2)cc(OC)c1 | -1.01
O=C(c1cc(F)c(F)cc1Cl)N1CCN(c2ccc([N+](=O)[O-])c3ncccc23)CC1 | -67.4
CCOC(=O)N1CCN(c2ccc(S(=O)(=O)N(Cc3ccccc3)Cc3ccccc3)cn2)CC1 | -4.41
CCCOc1ccc(N2C(=O)CC(N(CCc3ccc(OC)cc3)C(=O)c3ccccc3)C2=O)cc1 (centres unmarked) | -10.6
COC(=O)C(=Nc1ccccc1)/C(C(=O)C(=O)N(C)c1ccccc1)=C(\O)c1ccccc1 | 22.7
CCCn1c(=O)c(C(=O)Nc2ncccc2O)c(O)c2ccccc21 | 11.1
CCN(c1ccccc1)S(=O)(=O)c1ccc(Oc2ccc(-n3ccnc3)cc2)nc1 | -77.4
CN(C)CCCn1c(N)c(S(=O)(=O)c2ccccc2)c2nc3ccccc3nc21 | -51.1
CCN(CC)CCn1c(=N)n(CCO)c2ccccc21 | 5.99
CCOc1ccc(Oc2ccc(S(=O)(=O)N3CCOCC3)cc2NC(=O)C2=COCCO2)cc1 | -41.9
COCC1CCN(C(=O)c2cc(COc3ccccc3SC)on2)C1 (centres unmarked) | -33.9
COc1ccc(/C=N/NC(=O)c2ccc3nc[nH]c3c2)cc1OC | 20.7
O=C(Nc1cccc(Br)c1)c1cc(=O)c2ccccc2o1 | 19.4
Cc1ccc(N/C=C(\C#N)S(=O)(=O)c2ccccc2)cc1 | 14.3
COc1ccc(-n2c(/C=C/c3ccc(O)c(O)c3)nc3ccccc3c2=O)cc1 | 10.6
NS(=O)(=O)c1cccnc1Nc1cccc(Cl)c1Cl | -3.35
